# PubChem BioAssay (Tox21)
# Values without a mark were called inactive. A call without a number means that no potency is given here. Active and inactive are the calls of the source. Calls come from the whole dose curve; as a rule, active = well fitted curve in the direction sought with a large enough effect in the repeat runs; inconclusive = weak or mixed curves; inactive = flat fitted curve, though single readings scatter.
# Assay: qHTS assay to test for compound auto fluorescence at 460 nm (blue) in HepG2 cells (AID 720687)
# Conditions: autofluorescence 405/460 nm, 1 h; series mostly up to 91.3 µM
# Excerpt: U.S. Tox21 Program National Center for Advancing Translational Sciences [NCATS] NIH Chemical Genomics Center [NCGC] U.S. Environmental Protection Agency [EPA] National Institutes of Environmental Health Sciences [NIEHS] National Toxicology Program [NTP] U.S. Food and Drug Administration [FDA] Tox21 Assay Overview: Compound auto fluorescence often interferes with screening of the compound library against various biological targets and signaling pathways. Some of these compounds may have fluorophoric properties. Such properties may interfere with the assay outputs resulting in false positives and/or negatives. To decrease such complications and ensure the compound activities are relevant in terms of biological response, the Tox21 10K compound library was screened for auto fluorescence. From the fluorophores used as reporter signals in our screening assays, the auto fluorescence equivalencies of compounds against three fluorophores have been evaluated: Triamterene, Fluorescein and Rose Bengal sodium for blue, green and red fluorescence, respectively. The fluorescence intensities were measured using Excitation/Emission wavelengths at 405/460nm, 485/535nm and 540/590nm for blue, green and red labels, respectively. This assay includes the blue fluorescence data.
# Tox21 Assay Protocol Summary: 2,000 HepG2 cells in 5 uL of culture medium (MEM containing 10% FBS) per well were dispensed into black wall/clear bottom 1536-well plates using a Multidrop Combi Dispenser (ThermoFisher Scientific, Waltham, MA). The assay plates were incubated overnight at 37 C to allow cell attachment to the well bottom, followed by the transfer of 23 nL compound or DMSO vehicle by a pintool work station (Kalypsys , San Diego, CA). After the assay plates were incubated for 1 hr at 37 C and 5% CO2, fluorescence intensities in the assay plates were measured by an Envision (PerkinElmer, Shelton, CT) plate reader using three labels for measuring blue, green and red fluorescence at […] 460, 535 and 590 nm respectively.
Compound,Potency,"fluorescence, % of fluorescent control"
CCC(C)(C)C1CCC(O)CC1 (stereo not given),inactive,–
CC#N,inactive,–
CCCCC/C(=C\c1ccccc1)CO,inactive,–
O=C(O)c1snc(Cl)c1Cl,inactive,–
CC(C)CCCCCCOC(=O)CCCCC(=O)OCCCCCCC(C)C,inactive,–
CCCCCCCCCCCC(=O)[O][Sn]([CH2]CCC)([CH2]CCC)[O]C(=O)CCCCCCCCCCC,inactive,–
CC(=O)CC(c1ccc([N+](=O)[O-])cc1)c1c(O)c2ccccc2oc1=O (stereo not given),–,-0.107% [at 18.6 µM]
CCCCC1C(=O)N(c2ccccc2)N(c2ccc(O)cc2)C1=O (stereo not given),–,-0.0848% [at 18.6 µM]
CCCCC(=O)O[C@]1(C(=O)CO)CC[C@H]2[C@@H]3CCC4=CC(=O)CC[C@]4(C)[C@H]3[C@@H](O)C[C@@]21C,inactive,–
CCOC(=O)C(C)Oc1ccc(Oc2nc3ccc(Cl)cc3o2)cc1 (stereo not given),inactive,–
C[N+]1(C)CCC(=C(c2ccccc2)c2ccccc2)CC1,–,0.0159% [at 18.6 µM]
Fc1c(F)c(F)c(Br)c(F)c1F,inactive,–
CC(CCc1ccc2c(c1)OCO2)NN (stereo not given),inactive,–
CCC(=O)Oc1ccc(/C(CC)=C(\CC)c2ccc(OC(=O)CC)cc2)cc1,inactive,–
Cc1cc(OI)c(C(C)C)cc1-c1cc(C(C)C)c(OI)cc1C,inactive,–
Nc1ccc(Cl)cc1[N+](=O)[O-],inactive,–
CC(Cl)C(Cl)Cl (stereo not given),inactive,–
CCCOC(=O)c1ccc(N)cc1,inactive,–
CO[C@H]1C=CO[C@@]2(C)Oc3c(C)c(O)c4c(O)c(c5c(c4c3C2=O)=NC2(CCN(CC(C)C)CC2)N=5)NC(=O)/C(C)=C\C=C/[C@H](C)[C@H](O)[C@@H](C)[C@@H](O)[C@@H](C)[C@H](OC(C)=O)[C@@H]1C,inactive,–
Oc1ccc(Nc2ccccc2)cc1,inactive,–

Compound,Potency,"fluorescence, % of fluorescent control"
COc1cc2[nH]c(=O)[nH]c(=O)c2cc1OC,–,0.0151% [at 18.6 µM]
Cc1ccc(S)cc1,inactive,–
CC1(C)C2=CCCC(C)(C)[C@]23CC[C@H]1C3,inactive,–
C/C=C(\C)C(=O)OCCC(C)CCC=C(C)C (stereo not given),inactive,–
CC(C)(C)C(=O)O,inactive,–
CCC(Cc1ccccc1)(C(=O)c1ccc(N2CCOCC2)cc1)N(C)C (stereo not given),inactive,–
CCOC(=O)[C@@H](C)Oc1ccc(Oc2nc3ccc(Cl)cc3o2)cc1,inactive,–
CCN(CC)CCNC(=O)c1ccc(NC(C)=O)cc1,inactive,–
C[N+](C)(C)CCOC(N)=O,inactive,–
Cc1cc(O)c(C(C)C)cc1Cl,inactive,–
CC(=O)OCC(=O)[C@H]1CC[C@H]2[C@@H]3CCC4=CC(=O)CC[C@]4(C)[C@H]3CC[C@]12C,inactive,–
O=C(CCC1CCN(Cc2ccccc2)CC1)c1ccc2c(c1)NCCCC2,inactive,–
CC1C2CC(CC2C2CCCC(O)C2)C1(C)C (stereo not given),inactive,–
CCOC(=O)CC(=O)C(=O)OCC,inactive,–
CCN(Cc1cccc(S(=O)(=O)O)c1)c1ccc(C(=C2C=CC(=[N+](CC)Cc3cccc(S(=O)(=O)[O-])c3)C=C2)c2ccccc2)cc1,inactive,–
Cc1nc2ccccn2c(=O)c1CCN1CCC(C(=O)c2ccc(F)cc2)CC1,inactive,–
CC(=O)Oc1ccc(C(=C2CCCCC2)c2ccc(OC(C)=O)cc2)cc1,inactive,–
COc1cc2ncnc(Nc3ccc(F)c(Cl)c3)c2cc1OCCCN1CCOCC1,inactive,–
C=CC(C)(O)CCCC(C)CCCC(C)CCCC(C)C (stereo not given),inactive,–
COC(=O)Nc1nc2ccc(C(=O)c3cccs3)cc2[nH]1,inactive,–
